Source: PubChem (National Center for Advancing Translational Sciences (NCATS))
The list is not random: actives were taken first. Their share in the collection is about 1.7%.
GLP1R cytotox: cytotoxic in the GLP-1 receptor inverse agonist counter-screen | actives 0.13% (n = 410,000) | Potency, µM (top dose mostly 38.3 µM), inactives show top-dose activity change, negative = inhibition, usual class: inhibitors | AID 624418 | HEK293 cAMP-luciferase reporter cells, luminescence, 24 h;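 note: loss of luciferase light is scored as toxicity; % is set by controls: 0 for no effect and ±100 for the full control effect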
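Here, cytotoxicity is scored as loss of luminescence. The MLSMR collection was tested on cells seeded in medium containing 10% Nu serum, with a 24 hr compound exposure preceded by 12 hours of culture.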
GLP1R ag: GLP-1 receptor (human) agonism; AID 624172; HEK293 GLP-1R CRE-luciferase, luminescence, 4-6 h; cells express a hypersensitive GLP-1R form; Potency, µM (highest dose often 45.6 µM), for inactives: at the highest dose activation, actives largely listed as activators; actives 0.007% (n = 380,000); P43220; note: % of control where 0% means no effect
Target sequence (P43220 whole entry, looked up): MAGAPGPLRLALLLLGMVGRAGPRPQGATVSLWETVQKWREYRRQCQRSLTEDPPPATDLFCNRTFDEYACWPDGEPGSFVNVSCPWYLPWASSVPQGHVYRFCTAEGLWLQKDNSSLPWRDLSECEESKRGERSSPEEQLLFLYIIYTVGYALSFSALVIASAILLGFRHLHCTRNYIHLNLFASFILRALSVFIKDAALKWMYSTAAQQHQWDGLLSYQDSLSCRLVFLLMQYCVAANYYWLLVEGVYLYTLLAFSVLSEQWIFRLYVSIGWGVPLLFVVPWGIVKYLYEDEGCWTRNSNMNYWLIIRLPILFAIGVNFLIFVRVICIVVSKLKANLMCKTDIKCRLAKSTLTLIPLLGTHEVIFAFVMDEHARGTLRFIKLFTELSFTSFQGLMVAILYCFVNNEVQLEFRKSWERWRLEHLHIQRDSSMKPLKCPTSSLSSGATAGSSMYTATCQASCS
GLP1R inv ag: GLP-1 receptor (human) inverse agonism; actives 1.6% (n = 410,000); P43220; Potency, µM (doses to about 38.3 µM), for the others: at the top dose activity change, negative = inhibition, hits mostly inhibitors; HEK293 GLP-1R CRE-luciferase, luminescence, 24 h; GLP-1R form is constitutively active; note: % is set by controls: 0 for no effect and ±100 for the full control effect; nearly all actives have a fitted effect of over 55% in size
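GLP-1R inverse agonism mode: basal reporter luminescence in engineered HEK293 cells measured after one day of compound exposure at 37 deg C, with a 12 min room-temperature detection step.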
* hit, by the source's call; [ ] = dose if it differs, or a comment. Calls come from the whole dose curve; as a rule, active = well fitted curve in the direction sought with a large enough effect; inconclusive = small, poorly fitted or top-dose-only effect, or another doubt; inactive = no such curve, though single readings can be large; an effect the other way counts as inactive or inconclusive. Potency is the fitted concentration of half-maximal effect.

For O=S(=O)(c1ccccc1)N1CCC(O)(CSc2ccc(F)cc2)CC1 the results were GLP1R cytotox -2%[7.66 µM], GLP1R ag 9% and GLP1R inv ag -23%[7.66 µM].
`O=C(Oc1cccc2cccnc12)c1cccc(-n2cnnn2)c1` gave GLP1R cytotox -5%, GLP1R ag -3% and GLP1R inv ag 0%.
Screening COc1ccc(CNC(=O)Cn2ccc3cc(S(=O)(=O)N4CCCCCC4)ccc32)c(OC)c1 returned GLP1R cytotox -7% and GLP1R inv ag inconclusive.
For S=C(NCc1ccccc1)Nc1ccc2ccccc2c1 the results were GLP1R cytotox inconclusive, GLP1R ag 25% and GLP1R inv ag inconclusive.
Screening CCc1ccccc1NNC(=O)c1snnc1C returned GLP1R cytotox inconclusive, GLP1R ag 11% and GLP1R inv ag 10µM*.
Screening COc1ccc(-c2cc3ccccc3n2CC(O)CNCCO)cc1 (stereo not drawn) returned GLP1R cytotox -12%, GLP1R ag -6% and GLP1R inv ag 2.8µM*.
`Cc1ccc(C2=NN(CC(=O)NCCCN(CC(C)C)CC(C)C)C(=O)CC2)cc1` gave GLP1R cytotox 6% and GLP1R inv ag -3%.
For O=C1[C@H]2[C@@H](c3ccc(F)cc3)N3C(=O)N(c4cccc(F)c4)C(=O)[C@@]3(Cc3ccccc3)[C@H]2C(=O)N1C1CCCCC1 the results were GLP1R cytotox 2%, GLP1R ag -4% and GLP1R inv ag inconclusive.
Screening Cc1ccc(OCc2cc(C(=O)NC(C)Cc3cnccn3)no2)cc1C (stereo not drawn) returned GLP1R cytotox 6%, GLP1R ag -2% and GLP1R inv ag -30%.
For C#CC1(OC(C)=O)CCC2C3CCC4=CC(OC(C)=O)CCC4C3CCC21C (stereo not drawn) the results were GLP1R ag 1%.
`CNC(=O)N(O)C1N(NC(=O)Nc2ccccc2)C(=S)SC1(C)C` (stereo not drawn) gave GLP1R cytotox -4%, GLP1R ag 12% and GLP1R inv ag -15%.
Screening CNCCC1Sc2ccccc2Oc2ccccc21 (stereo not drawn) returned GLP1R cytotox 3%, GLP1R ag 13% and GLP1R inv ag 10µM*.
For CC(O)(c1ccccc1)C(C(c1ccccc1)N1CCOCC1)N1CCOCC1 (stereo not drawn) the results were GLP1R cytotox -1%, GLP1R ag -9% and GLP1R inv ag 8%.
`CCc1ccc(NC(=O)CSc2nc(=O)n(Cc3ccco3)c3c2CCC3)cc1` gave GLP1R cytotox 2% and GLP1R inv ag -3%.
COc1ccc(NC(=O)C2Cc3cc(S(=O)(=O)N4CCCCC4)ccc3N2C(C)=O)cc1Cl (stereo not drawn) was read as GLP1R cytotox -5%, GLP1R ag -3% and GLP1R inv ag 10µM*.
Screening CC(=O)/C(=N/Nc1ccc([N+](=O)[O-])cc1)N1CCCc2ccccc21 returned GLP1R cytotox 0%, GLP1R ag 10% and GLP1R inv ag 0%.
`COc1ccc(C(C)C)cc1S(=O)(=O)N1CCN(c2ccccc2)CC1` gave GLP1R cytotox 0%, GLP1R ag -2% and GLP1R inv ag 8.9µM*.
COc1ccc([C@@H]2[C@@H]3C(=O)N(C(C)(C)C)C(=O)[C@@H]3[C@]3(Cc4ccc(Cl)cc4)C(=O)N(c4ccc(Br)cc4)C(=O)N23)cc1 was read as GLP1R cytotox -5%, GLP1R ag 0% and GLP1R inv ag 10µM*.
For COc1cccc(CN2CCN(C(=O)[C@H]3O[C@@H](n4cnc5c(N)ncnc54)[C@H](O)[C@@H]3O)CC2=O)c1 the results were GLP1R cytotox -4%, GLP1R ag 3% and GLP1R inv ag 1%.
`COc1cc(S(=O)(=O)N2CCCCCC2)c(OC)cc1Br` gave GLP1R cytotox 10%, GLP1R ag 2% and GLP1R inv ag 4.5µM*.
`CC(=O)Nc1cccc(/C(C)=N/NC(=O)c2ccc(CN3CCOCC3)cc2)c1` gave GLP1R cytotox 12%, GLP1R ag 5% and GLP1R inv ag 1%.
CCOC(=O)c1c(NC(=O)CSc2nnnn2-c2ccccc2OCC)sc2c1CC(C)(C)NC2(C)C was read as GLP1R cytotox inconclusive, GLP1R ag 10% and GLP1R inv ag 10µM*.
For CC1Cn2c(C(=O)NCCc3ccc(Cl)cc3)cc3cccc(c32)S1 (stereo not drawn) the results were GLP1R cytotox 6% and GLP1R inv ag inconclusive.
For CN(C)CCCN(C(=O)c1ccc(S(=O)(=O)N2CCCCCC2)cc1)c1nc2cc3c(cc2s1)OCO3 the results were GLP1R cytotox -25%, GLP1R ag 5% and GLP1R inv ag 10µM*.
For O=C(Nc1cccc(C(F)(F)F)c1)c1cccnc1N1CCCC1 the results were GLP1R cytotox 10%, GLP1R ag 16% and GLP1R inv ag 11µM*.
Screening Cc1ccc(OCCSc2nc(-c3ccccc3C)nc3cc(=O)[nH]n23)cc1Cl returned GLP1R cytotox -12% and GLP1R inv ag inconclusive.
`Cc1ccccc1CNC(=O)c1cc2cccc3c2n1CC(C)S3` (stereo not drawn) gave GLP1R cytotox 0% and GLP1R inv ag 10µM*.
For Cc1ccccc1NC(=O)c1ccc(-c2ccc(Cl)cc2Cl)o1 the results were GLP1R cytotox 0%, GLP1R ag 9% and GLP1R inv ag inconclusive.
Screening COc1ccc(C(O)c2nc(-c3cc(F)cc(Cl)c3)cs2)cc1 (stereo not drawn) returned GLP1R cytotox -5%, GLP1R ag 25% and GLP1R inv ag inconclusive.
`O=C(NCC(c1cccs1)N1CCOCC1)c1cn(-c2ccccc2)nc1-c1ccccc1` (stereo not drawn) gave GLP1R cytotox -9%, GLP1R ag 3% and GLP1R inv ag 10µM*.
For Fc1ccccc1NC(=S)N/N=C/c1ccccc1Br the results were GLP1R cytotox 5.6µM*, GLP1R ag 13% and GLP1R inv ag inconclusive.
For CC1=C(C(=O)NC(C)c2ccccc2)C2(CCC(C)CC2)OC1=O (stereo not drawn) the results were GLP1R cytotox -18%, GLP1R ag 9% and GLP1R inv ag -17%.
For N=c1n(CCN2CCCCC2)c2ccccc2n1CC(=O)c1ccc(Cl)c(Cl)c1 the results were GLP1R cytotox inconclusive, GLP1R ag 11% and GLP1R inv ag 5.6µM*.
`Cc1ccc(C)c(S(=O)(=O)N2CCCCC2CCNC(=O)C(=O)NCCc2ccco2)c1` (stereo not drawn) gave GLP1R cytotox -19%, GLP1R ag 12% and GLP1R inv ag inconclusive.
For O=C(CS(=O)(=O)c1cccc2nsnc12)Nc1cc(F)ccc1F the results were GLP1R cytotox -4%, GLP1R ag 2% and GLP1R inv ag -3%.
For COc1ccc(C2=Nn3c(nnc3-c3ccncc3)SC2)cc1OC the results were GLP1R cytotox 4%, GLP1R ag inconclusive and GLP1R inv ag 0%.
`COc1ccc(-c2ccc3[nH]c4c(c3c2)CCN2C[C@@H]([C@H](C)O)[C@@H](N(C)C(=O)Nc3cc(Cl)cc(Cl)c3)C[C@@H]42)cc1` gave GLP1R cytotox 8%, GLP1R ag -5% and GLP1R inv ag inconclusive.
`O=C(CCC(=O)N1CCN(c2ccc(Cl)c(Cl)c2)CC1)c1ccccc1` gave GLP1R cytotox 5%, GLP1R ag -5% and GLP1R inv ag 11µM*.
For Nc1ccc2cc3ccc(N)cc3nc2c1 the results were GLP1R ag -7%.
